Laboratory results published in PubChem BioAssay (NCATS).
Inconclusive results are not listed. Entries that show only a call come without a potency. Calls of active or inactive are those of the source. Calls come from the whole dose curve; as a rule, active = well fitted curve in the direction sought with a large enough effect; inconclusive = small, poorly fitted or top-dose-only effect, or another doubt; inactive = no such curve, though single readings can be large; an effect the other way counts as inactive or inconclusive.

Test system: Nanoluciferase (engineered Oplophorus gracilirostris luciferase)
Assay: Primary Nanoluciferase (NLuc) qHTS assay for identification of artifact compounds. (AID 1845222)
Conditions: NLuc-conditioned medium, Nano-Glo luminescence, 5 min; series mostly up to 54.1 µM
Method in brief: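 Luminescence read-out of secreted NLuc in S16 cell conditioned medium (1:55); compounds tested with 15 min RT preincubation, then Nano-Glo substrate 1:100, 5 min. % inhibition vs no-enzyme and DMSO controls, 4-parameter Hill fit.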

Q: For `O=C(CC1CC(c2ccc(F)cc2F)=NO1)N1CCOCC1` (centres undefined), which Potency is on record?
A: Its Potency is “inactive”.

Q: Which Potency does the source give for `CC1=C2C3OC(=O)C(C)C3(O)CCC2(C)CCC1` (centres undefined) here?
A: Its Potency is “inactive”.

Q: For `O=C(C1OC1/C=C/c1ccc2c(c1)OCO2)N1CCCCC1` (centres undefined), which Potency is on record?
A: Its Potency is “inactive”.

Q: For `CC(C)=CCC/C(C)=C/CO[C@@H]1O[C@H](CO[C@@H]2OC[C@](O)(CO)[C@H]2O)[C@@H](O)[C@H](O)[C@H]1O`, which Potency is on record?
A: Its Potency is “inactive”.

Q: Which Potency does the source give for `CC(C)N(CCCNC(=O)Nc1ccc(C(C)(C)C)cc1)C[C@H]1O[C@@H](n2ccc3c(N)ncnc32)[C@H](O)[C@@H]1O` here?
A: The Potency was “inactive”.

Q: Which Potency does the source give for `O=C(O)C[C@H]1CCC(=O)[C@@H]1C/C=C\CCO` here?
A: Its Potency is “inactive”.

Test system: not listed separately
Assay: Primary redox qHTS assay for identification of artifact compounds. (AID 1845223)
Conditions: Amplex Red/HRP redox cycling with DTT, fluorescence; series mostly up to 53.8 µM
Method in brief: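 Redox-cycling detection via DTT (250 uM final) oxidation coupled to Amplex Red (25 uM)/HRP (250 mU/mL) in HBSS. 15 min preincubation plus 30 min after DTT, room temperature. Ex/Em 525/598 nm; 4-parameter Hill fit against DMSO and 10 uM DA3003.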

Q: With `CC/C=C\[C@H](O)[C@H](O)C1=C(C)C(=O)[C@]2(O1)C(=O)N[C@@](O)(C(=O)c1ccccc1)[C@@H]2O` as the molecule, how does the Potency read?
A: Its Potency is “inactive”.

Q: Which Potency does the source give for `O=C(/C=C/c1ccc(O)cc1)O[C@@H]1C[C@@](O)(C(=O)O)C[C@@H](O)[C@@H]1O` here?
A: Its Potency is “inactive”.

Q: With `C=C(C(=O)O)[C@H]1C[C@]2(C)C(=O)CC[C@]23O[C@H]1C[C@@H]3C` as the molecule, how does the Potency read?
A: Its Potency is “inactive”.

Q: With `CC1CC(O)/C=C/C(O)/C=C\C(=O)O1` (centres undefined) as the molecule, how does the Potency read?
A: Its Potency is “inactive”.

Q: For `OC[C@@]1(O)CO[C@@H](OC[C@H]2O[C@@H](Oc3ccccc3)[C@H](O)[C@@H](O)[C@@H]2O)[C@@H]1O`, which Potency is on record?
A: Its Potency is “inactive”.

Q: Which Potency does the source give for `COC1OC(=O)C2=C1C1(C)CCCC(C)(C)C1CC2O` (centres undefined) here?
A: The Potency was “inactive”.

Q: With `COc1cc(/C=C/c2ccccc2)c(C(=O)O)c(O)c1CC=C(C)C` as the molecule, how does the Potency read?
A: The Potency was “inactive”.

Q: Which Potency does the source give for `C[C@@H]1O[C@@H](OC(=O)Cc2ccccc2)[C@H](O)[C@H](O)[C@H]1O` here?
A: The Potency was “inactive”.

Q: With `N=C(N)c1ccc2nc(-c3cc(CC(=O)NC(CC(=O)O)C(=O)O)cc(-c4cc(S(N)(=O)=O)ccc4O)c3O)[nH]c2c1` (centres undefined) as the molecule, how does the Potency read?
A: Its Potency is “inactive”.

Q: With `C/C1=C\CC[C@]2(C)O[C@H]2C(=O)c2c(C)coc2C1` as the molecule, how does the Potency read?
A: Its Potency is “inactive”.

Q: With `COC(=O)C1=COC(OC2OC(CO)C(O)C(O)C2O)C2C(C)CC(=O)C12O` (centres undefined) as the molecule, how does the Potency read?
A: The Potency was “inactive”.

Q: With `CC1=CC23[C@H](C=C(C(=O)O)[C@@H]2COC(=O)[C@]3(O)CO)[C@@H]1C` (some centres undefined) as the molecule, how does the Potency read?
A: The Potency was “inactive”.

Q: With `CC(=O)/C=C/C1(O)C(C)=CC(=O)CC1(C)C` (centres undefined) as the molecule, how does the Potency read?
A: The Potency was “inactive”.

Q: For `C=CC(C)(CC/C=C(\C)C(=O)OC)OC1OC(COC(=O)CC(C)(O)CC(=O)O)C(O)C(O)C1O` (centres undefined), which Potency is on record?
A: Its Potency is “inactive”.

Q: With `C[C@]1(OC(=O)/C=C\c2ccc(O)cc2)C[C@@H](O)[C@]2(O)C=CO[C@@H](O[C@@H]3O[C@H](CO)[C@@H](O)[C@H](O)[C@H]3O)C12` (some centres undefined) as the molecule, how does the Potency read?
A: Its Potency is “inactive”.

Q: For `Nc1nc(COC(=O)c2ccc([N+](=O)[O-])cc2)nc(Nc2ccccc2)n1`, which Potency is on record?
A: Its Potency is “inactive”.

Q: For `CC(C)=CCC[C@@](C)(O)[C@H]1CC[C@]2(C)[C@@H]1[C@H](O)CC1[C@@]3(C)CC[C@H](O[C@@H]4O[C@H](CO)[C@@H](O)[C@H](O)[C@H]4O[C@@H]4O[C@H](CO)[C@@H](O)[C@H](O)[C@H]4O)C(C)(C)[C@@H]3CC[C@]12C` (some centres undefined), which Potency is on record?
A: Its Potency is “inactive”.

Q: Which Potency does the source give for `C[C@H](/C=C/[C@@]1(O)[C@H](C)CC(=O)CC1(C)C)O[C@@H]1O[C@H](CO[C@@H]2OC[C@@H](O)[C@H](O)[C@H]2O)[C@@H](O)[C@H](O)[C@H]1O` here?
A: The Potency was “inactive”.

Q: For `COC(=O)[C@H](Cc1ccc([N+](=O)[O-])cc1)NC(=O)c1cccc2ccccc12`, which Potency is on record?
A: Its Potency is “inactive”.

Q: For `COc1cc(/C=C/C(=O)OC[C@H]2O[C@@H](OC3OC=C(C(=O)O)C4C(O)CC(C)(O)C34)[C@H](O)[C@@H](O)[C@@H]2O)cc(OC)c1O` (some centres undefined), which Potency is on record?
A: The Potency was “inactive”.

Q: With `COC(=O)C1=CO[C@@H](O[C@@H]2O[C@H](CO)[C@@H](O)[C@H](O)[C@H]2O)[C@@H]2[C@@H](C(=O)O)CC[C@H]12` as the molecule, how does the Potency read?
A: Its Potency is “inactive”.

Q: For `CCOc1nc2c(N)ncnc2n1CC`, which Potency is on record?
A: Its Potency is “inactive”.

Q: For `C=C[C@H]1[C@H](O[C@@H]2O[C@H](CO)[C@@H](O)[C@H](O)[C@H]2O)OC=C2C(=O)N3Cc4c([nH]c5ccccc5c4=O)[C@@H]3C[C@H]21`, which Potency is on record?
A: Its Potency is “inactive”.

Q: For `CC(=O)Nc1cccc2c1c(Sc1ccc(Cl)cc1)c(C)n2CC(=O)O`, which Potency is on record?
A: Its Potency is “inactive”.

Q: With `COc1cc(/C=C/C(=O)O[C@H]2C[C@@H]3C(C(=O)O)=CO[C@@H](O[C@@H]4O[C@H](CO)[C@@H](O)[C@H](O)[C@H]4O)[C@@H]3[C@H]2C)ccc1O` as the molecule, how does the Potency read?
A: The Potency was “inactive”.

Q: Which Potency does the source give for `Cc1nc(-c2cccnc2)sc1C(=O)Nc1ccccc1-c1cn2c(CN3CCOCC3)csc2n1` here?
A: Its Potency is “inactive”.

Q: With `CCC1=C(C)C(=O)C(C)CC12C(=O)CCC2C(=O)O` (centres undefined) as the molecule, how does the Potency read?
A: The Potency was “inactive”.

Q: With `OC[C@H]1O[C@@H](OC[C@H]2O[C@@H](OCc3ccccc3)[C@H](O)[C@@H](O)[C@@H]2O)[C@H](O)[C@@H](O)[C@@H]1O` as the molecule, how does the Potency read?
A: Its Potency is “inactive”.
